From PubChem
ADAM17 inh: inhibitors of human ADAM17; P78536; 370,000 tested, 0.83% active; recombinant ADAM17, EDANS/DABCYL FRET peptide cleavage; inhibition, % at 6.95 µM; AID 720648;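 active = inhibition above the mean of compounds lying between control limits plus 3 SD, set per campaign, cut at about 8.5% in these data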;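 also: 0% = DMSO-only wells as the low control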
ADAM10 inh: inhibitors of human ADAM10 | O14672 | recombinant ADAM10, EDANS/DABCYL FRET peptide cleavage, 3 h | inhibition, % at 7 µM | 370,000 tested, 0.62% active | AID 720582;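 active = inhibition above a per-campaign cutoff equal to the mean of compounds falling between control-based bounds plus 3 SD, cut at about 20% in these data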;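 also: 0% = DMSO wells while the 100% control is not disclosed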
PLCg1 inh: blocks human PLC-gamma1 enzyme activity; purified PLC-gamma1, fluorogenic substrate, fluorescence; inhibition, % at 12.2 µM; 370,000 tested, 0.84% active; in the data active = inhibition above about 9.5%
proKLK7 act: proKLK7 (human) activation, primary screen. activation, % at 7 µM. AID 652039. P49862. purified proKLK7, EDANS-DABCYL substrate fluorescence; 100% is mature enzyme control, 0% vehicle. 370,000 tested, 0.9% active;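 active = activation above the mean of all tested compounds plus 3 SD, computed per campaign excluding outliers beyond control limits, cut at about 13% in these data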
Target sequence (P49862 whole entry, looked up): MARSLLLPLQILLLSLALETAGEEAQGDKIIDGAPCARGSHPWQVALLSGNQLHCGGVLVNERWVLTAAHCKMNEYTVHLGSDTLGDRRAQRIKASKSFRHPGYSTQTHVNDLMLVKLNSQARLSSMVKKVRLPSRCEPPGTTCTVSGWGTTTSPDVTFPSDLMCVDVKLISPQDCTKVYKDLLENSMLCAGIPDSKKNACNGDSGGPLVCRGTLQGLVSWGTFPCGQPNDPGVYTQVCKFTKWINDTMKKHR
PLC-beta3 inh: PLC-beta3 (human) inhibition, primary screen | AID 720704 | 370,000 tested, 0.18% active | inhibition, % at 12.2 µM | Purified PLC-beta3, fluorogenic substrate, fluorescence; in the data active = inhibition above about 11%;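 also: 0% = median of compound wells on plate and 100% = full blocker control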
ADAM10 confirm: human ADAM10 inhibition, confirmation; shares compounds with ADAM10 inh; AID 743208; 2,100 tested, 1% active; inhibition, % at 6.95 µM; ADAM10 QFRET peptide cleavage, EDANS fluorescence;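 active = inhibition above about 20% chosen separately for each screening run, limit read from the data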;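 also: 0% = DMSO wells and 100% = marimastat wells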
ADAM17 ctr: inhibits human ADAM17 in ADAM10 exosite counter-screen | shares compounds with ADAM10 inh | ADAM17 QFRET peptide cleavage, EDANS fluorescence | inhibition, % at 6.95 µM | 2,100 tested, 0.5% active | AID 743214;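 active = mean triplicate inhibition above the solvent-only control wells' mean plus 3 SD, cut at about 12% in these data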;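 also: 0% = DMSO wells and 100% = marimastat wells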
Active calls of the source: *. Compounds with a hit are over-represented: about 2.9% of the library has one in this group of screens.

Results for COc1ccccc1NC(=O)c1c(Nc2ccccc2F)sc(C(=O)Nc2cccc(Cl)c2)c1N ?
ADAM17 inh: 9.1*; ADAM10 inh: 27.2*; PLCg1 inh: -2.7; proKLK7 act: -0.2; PLC-beta3 inh: -2.6; ADAM10 confirm: 19.4; ADAM17 ctr: 7.0

Results for Cc1ccc(N2CC(C(=O)NCc3cccnc3)CC2=O)cc1 (stereo not drawn) ?
ADAM17 inh: -1.8; ADAM10 inh: 3.3; PLCg1 inh: 0.5; proKLK7 act: -0.1; PLC-beta3 inh: -4.1

How did CC(=O)c1ccccc1-c1csc2ncnc(Sc3nnnn3C)c12 do in these assays?
ADAM17 inh: -6.0; ADAM10 inh: 76.1*; PLCg1 inh: 0.3; proKLK7 act: 0.1; PLC-beta3 inh: 0.2; ADAM10 confirm: 0.9; ADAM17 ctr: 0.2

How did C[C@H](CO)N1C[C@H](C)[C@H](CN(C)S(C)(=O)=O)OCc2ccccc2-c2c(n(C)c3ccccc23)C1=O do in these assays?
ADAM17 inh: -4.1; ADAM10 inh: -15.4; PLCg1 inh: -0.1; proKLK7 act: -0.2; PLC-beta3 inh: -0.1

What do the screens show for `O=C(N=C1N(Cc2ccccc2)C[C@]2(C=C3CCCCC3n3c(=O)n(-c4ccccc4)c(=O)n32)N1C(=O)OCc1ccccc1)c1ccccc1` (stereo partly drawn)?
ADAM17 inh: -4.7; ADAM10 inh: -7.7; PLCg1 inh: -1.0; proKLK7 act: 0.3; PLC-beta3 inh: 2.4

Results for O=C(COc1ccc(Cl)cc1Cl)OCC(=O)N1CCCc2ccccc21 ?
ADAM17 inh: 7.6; ADAM10 inh: 20.6*; PLCg1 inh: 4.6; proKLK7 act: 0.3; PLC-beta3 inh: 0.1; ADAM10 confirm: 3.8; ADAM17 ctr: 0.3

What do the screens show for `O=C(Nc1ccccc1)c1ccc(-c2ccccc2Cl)o1`?
ADAM17 inh: 4.2; ADAM10 inh: 20.5*; PLCg1 inh: -14.1; proKLK7 act: 1.0; PLC-beta3 inh: -16.5; ADAM10 confirm: 5.5; ADAM17 ctr: 2.2

How did CC(C)Oc1ccc(Cl)cc1Nc1nc(NCCO)nc(N2CCCC2)n1 do in these assays?
ADAM17 inh: 7.2; ADAM10 inh: 21.4*; PLCg1 inh: 2.2; proKLK7 act: 1.1; PLC-beta3 inh: -144.9; ADAM10 confirm: 4.2; ADAM17 ctr: 1.8

How did CC1CCCN(C(=O)COC(=O)COc2ccc(C#N)cc2)C1 (stereo not drawn) do in these assays?
ADAM17 inh: -1.9; ADAM10 inh: -11.0; PLCg1 inh: 2.5; proKLK7 act: 0.7; PLC-beta3 inh: -8.4

How did O=C(N=C1N(CC2CC2)CC2(C=C3CCCCC3n3c(=O)n(-c4ccccc4)c(=O)n32)N1C(=O)OCc1ccccc1)c1ccccc1 (stereo not drawn) do in these assays?
ADAM17 inh: 4.1; ADAM10 inh: 6.7; PLCg1 inh: 1.0; proKLK7 act: 0.2; PLC-beta3 inh: 2.4

How did Cc1cccc(NC(=O)c2cc3n(n2)C(C(F)(F)F)CC(c2ccc4c(c2)OCO4)N3)c1 (stereo not drawn) do in these assays?
ADAM17 inh: 5.2; ADAM10 inh: 21.7*; PLCg1 inh: -2.0; proKLK7 act: -0.4; PLC-beta3 inh: -5.4; ADAM10 confirm: 2.1; ADAM17 ctr: -1.3

How did CCOc1ccc(NC(=O)C2CCN(S(=O)(=O)c3cccs3)CC2)cc1 do in these assays?
ADAM17 inh: 1.3; ADAM10 inh: -3.3; PLCg1 inh: -2.4; proKLK7 act: 0.5; PLC-beta3 inh: -3.0

Results for CCOC(=O)c1oc2c(CN3CCN(C)CC3)c(O)ccc2c(=O)c1-c1ccccc1OC ?
ADAM17 inh: 0.7; ADAM10 inh: 3.1; PLCg1 inh: -11.8; proKLK7 act: 4.9; PLC-beta3 inh: -9.8

Results for CC(=O)Oc1ccc2c(=O)oc(-c3ccccc3)nc2c1 ?
ADAM17 inh: -4.3; ADAM10 inh: -11.2; PLCg1 inh: -3.5; proKLK7 act: -0.9; PLC-beta3 inh: -0.9

What do the screens show for `CCCCCC(=O)NC1CCCCN(Cc2ccc(Cl)cc2)C1=O` (stereo not drawn)?
ADAM17 inh: -5.5; ADAM10 inh: -6.4; PLCg1 inh: 2.8; proKLK7 act: 0.5; PLC-beta3 inh: 0.2
